# Assay results taken from PubChem BioAssay (Tox21).
# Results filed as inconclusive are left out. Where a call stands in place of a potency, no number is given. Calls of active or inactive are those of the source. Calls come from the whole dose curve.
# Test: Nuclear factor erythroid 2-related factor 2/antioxidant responsive element (Nrf2/ARE) small molecule agonists: luciferase reporter gene qHTS assay in human keratinocytes (AID 1919969); note: nearly all actives have a fitted effect of over 35% in size
# Details: KeratinoSens HaCaT ARE-luciferase, luminescence, 24 h; series mostly up to 92.4 µM
# Excerpt: National Center for Advancing Translational Sciences [NCATS]
# Division of Preclinical Innovation [DPI]
# U.S. Environmental Protection Agency [EPA]
# National Institutes of Environmental Health Sciences [NIEHS]
# National Toxicology Program [NTP]
# U.S. Food and Drug Administration [FDA]
# Oxidative stress has been implicated in the pathogenesis of a variety of diseases ranging from cancer to neurodegeneration. The antioxidant response element (ARE) signaling pathway plays an important role in the amelioration of oxidative stress. The KeratinoSens (Givaudan, Switzerland) is an in vitro test method which quantifies luciferase induction as a measure of activation of Keap1-Nrf2-antioxidationt/electrophile response element (ARE) dependant pathway in HaCaT human keratinocytes stably transfected with a selectable plasmid. The KeratinoSens assay is a cell-based assay with a reporter cell line to detect potential skin sensitizers by their ability to induce the Nrf2/ARE-response. The activation of the report gene under culture conditions can be detected by ONE-Glo Luciferase Assay System (Promega, Madison, WI). This cell line has been used to screen the Tox21 10K compound library to identify agonists that induce oxidative stress. The cytotoxicity of the Tox21 compound library against the KS-ARE cell line was tested in parallel by measuring the cell viability using CellTiter- Fluor assay system (Promega, Madison, WI) in the same wells.
# HaCaT derived cell line KeratinoSens were dispensed at 1,500 cells/5uL/well in 1536-well white wall/solid bottom plates using a Multidrop Combi (ThermoFisher Scientific, Waltham, MA) dispenser. After the assay plates were incubated at 37 C/5% CO2 for 5 h, 23 nL of compounds dissolved in DMSO, positive controls or DMSO only was transferred to the assay plate by a pintool workstation (Kalypsys, San Diego, CA). The plates were incubated at 37 C/5% CO2 for 23 h, followed by addition of 1uL/well of CellTiter-Fluor reagent into the assay plates using a Flying Reagent Dispenser (Aurora Discovery, San Diego, CA) for cell viability readout that measures cytotoxicity. After 1 h incubation at 37 C/5% CO2 the fluorescence intensity was measured using a ViewLux (PerkinElmer, Shelton, CT) plate reader. Then 4uL/well of One-Glo were added using a Flying Reagent Dispenser. After the plates were incubated at room temperature for 30 min, the luminescence intensity in the assay plates was measured using ViewLux plate reader.
# Potency is the fitted concentration of half-maximal effect.
SMILES,Potency,"activity, positive = activation"
O=C1[C@H]2CCCC[C@H]2C(=O)N1CCCCN1CCN(c2nsc3ccccc23)CC1,inactive,
C#CCOC(=O)[C@@H](C)Oc1ccc(Oc2ncc(Cl)cc2F)cc1,inactive,
O=C(NCCO[N+](=O)[O-])c1cccnc1,inactive,
C=C/C(C)=C/C/C=C(\C)CCC=C(C)C,68.6 µM (active),
Nc1ccc(C(=O)N2CC3CC(CN(Cc4ccccc4)C3)C2)cc1,inactive,
OC[C@@H](O)C(O)[C@@H](O)CO (stereo not given in full),inactive,
O=c1c(-c2ccccc2)c1-c1ccccc1,2.66 µM (active),
Nc1ccc2cc(S(=O)(=O)O)cc(O)c2c1,inactive,
Cc1ccc(O)cn1,inactive,
CN(C)CCOC1=Cc2ccccc2Sc2ccc(Cl)cc21,inactive,
Cc1ccc(C(=O)c2ccccc2)cc1,inactive,
CCN(CC)CC(=O)Nc1c(C)cccc1C(=O)OC,inactive,
CCC(Cc1ccccc1)(C(=O)c1ccc(N2CCOCC2)cc1)N(C)C (stereo not given),68.6 µM (active),
CCOC(=N)CC(=O)OCC,inactive,
C=COCC1CCC(COC=C)CC1 (stereo not given),inactive,
CCn1ccnc1CC1COc2ccccc2O1 (stereo not given),inactive,
CC(CC(C)(C)C)CC(C)(C)CC(C)(C)C (stereo not given),inactive,
COc1ccc(C2C(=O)c3ccccc3C2=O)cc1,inactive,
CCCCN(CCCC)C(C(N)=O)c1ccc(OC)cc1 (stereo not given),inactive,
CCCN(CCC)c1c([N+](=O)[O-])cc(C(F)(F)F)c(N)c1[N+](=O)[O-],inactive,

SMILES,Potency,"activity, positive = activation"
COC(=O)C1CC(=O)C(C(=O)OC)CC1=O (stereo not given),,-3.71% [at 8.39 µM] (inactive)
CCC(C)N(C)C(=O)c1cc2ccccc2c(-c2ccccc2Cl)n1 (stereo not given),inactive,
CC(C)(C#N)Nc1nc(Cl)nc(NC2CC2)n1,inactive,
CCCCC(CC)C(=O)OC(C)C (stereo not given),inactive,
C=CCON/C(CCC)=C1\C(=O)CC(C)(C)C(C(=O)OC)=C1O,inactive,
CCNc1nc(NC(C)(C)C)nc(OC)n1,inactive,
NC(CO)C(=O)NNCc1ccc(O)c(O)c1O (stereo not given),inactive,
CCn1nc(Cc2ccccc2)cc1C1CCN(C[C@H]2C[C@H](N(C)[C@@H](C(=O)O)C(C)C)C[C@@H]2c2cccc(F)c2)CC1,inactive,
N#CCc1ccc(Cl)cc1Cl,inactive,
CC(=O)N(CC(O)CN(C(C)=O)c1c(I)c(C(=O)NCC(O)CO)c(I)c(C(=O)NCC(O)CO)c1I)c1c(I)c(C(=O)NCC(O)CO)c(I)c(C(=O)NCC(O)CO)c1I (stereo not given),inactive,
CC(=O)N[C@@H](CCC(N)=O)C(=O)O,inactive,
Nc1ccn([C@@H]2O[C@H](CO)[C@@H](O)C2(F)F)c(=O)n1,inactive,
OC[C@@H](O)[C@@H](O)CO,inactive,
CN1C[C@@H]2C[C@H]1CN2c1cc2c(cc1F)c(=O)c(C(=O)O)cn2C1CC1,,-6.17% [at 19 µM] (inactive)
COc1ccccc1NC(=O)c1cc2ccccc2cc1O,61.1 µM (active),
CCCCCCCCCCCCCCCCCCOCCO,,-0.745% [at 19 µM] (inactive)
CCCCCCCCCCCCCCCCOP(=O)([O-])OCC[N+](C)(C)C,inactive,
C/C=C/C=C/COC(=O)C(C)C,68.6 µM (active),
CC(=O)O[C@@H]1CC2CCC1(C)C2(C)C (stereo not given in full),inactive,
COc1ccccc1Oc1c(NS(=O)(=O)c2ccc(C(C)(C)C)cc2)nc(-c2ncccn2)nc1OCCO,33.5 µM (active),
